Results reported in PubChem BioAssay (NCI).
About 83,000 compounds went through this panel and 20% of them were active in at least one assay; those are over-represented in the sample as a whole.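 Note: values are percent growth. 100 is the growth of untreated cells, values between 100 and 0 indicate rising inhibition; between -100 and 0 indicates cell death.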 A number with no mark means an inactive call. Activity calls are given as the source filed them. Rule for the calls: active = growth percent below 10; inactive = the rest.

What was measured:
Test in all cases: NCI-60 one-dose screen, 48 h (100 = growth as untreated, 0 = no growth, -100 = all killed)
Conditions in all cases: 10 µM unless noted
[1] = test system: HCT-15 colon
[2] = test system: HT29 colon
[3] = test system: SNB-75 CNS
[4] = test system: SNB-19 CNS
[5] = test system: U251 CNS
[6] = test system: PC-3 prostate
[7] = test system: UACC-62 melanoma
[8] = test system: LOX IMVI melanoma
[9] = test system: SK-MEL-28 melanoma

## OCc1ccc(N2CCc3cccc(F)c3C2)cc1Cl
[1]
  growth: 88.9% [0.1 µM]
[2]
  growth: 16.2% [0.1 µM]
[3]
  growth: 108% [0.1 µM]
[4]
  growth: 85.2% [0.1 µM]
[5]
  growth: 53.5% [0.1 µM]
[6]
  growth: 89.1% [0.1 µM]
[7]
  growth: -11.2% [0.1 µM] (active)
[8]
  growth: 105% [0.1 µM]
[9]
  growth: 113% [0.1 µM]

## Cn1nc(N)c2cc([C@@H]3Nc4ccc5[nH]ncc5c4[C@H]4C5CCC(C5)[C@@H]34)ccc21 (stereo not given in full)
[1]
  growth: 17.9%
[2]
  growth: 11.6%
[3]
  growth: -17.9% (active)
[4]
  growth: 29.5%
[5]
  growth: 21.1%
[6]
  growth: 17.4%
[7]
  growth: 32.1%
[8]
  growth: 38.8%
[9]
  growth: 53.2%

## C[n+]1ccccc1/C=C/c1ccc2cccc(O)c2n1
[1]
  growth: 106%
[2]
  growth: 101%
[3]
  growth: 86.8%
[4]
  growth: 97%
[5]
  growth: 100%
[6]
  growth: 94.7%
[7]
  growth: 105%
[8]
  growth: 104%
[9]
  growth: 95.7%

## COc1cc(C)c(C2C(C#N)=C(N)Oc3n[nH]c(-c4cccs4)c32)cc1C(C)C (stereo not given)
[1]
  growth: 96.2%
[2]
  growth: 98.9%
[3]
  growth: 86.8%
[4]
  growth: 103%
[5]
  growth: 90.2%
[6]
  growth: 95.3%
[7]
  growth: 96.1%
[8]
  growth: 98.6%
[9]
  growth: 112%

## NC1=C(Cl)C(=O)c2ccc(S(N)(=O)=O)cc2C1=O
[1]
  growth: -58.2% (active)
[2]
  growth: -50.3% (active)
[3]
  growth: -100% (active)
[4]
  growth: -73% (active)
[5]
  growth: -90.7% (active)
[6]
  growth: 1.22% (active)
[7]
  growth: -88% (active)
[8]
  growth: -85.1% (active)
[9]
  growth: -84.9% (active)

## Nc1nc2ncc(CCNc3ccc(C(=O)O)cc3)nc2c(=O)[nH]1
[1]
  growth: 102%
[2]
  growth: 97.5%
[3]
  growth: 110%
[4]
  growth: 111%
[5]
  growth: 109%
[6]
  growth: 92.4%
[7]
  growth: 111%
[8]
  growth: 102%
[9]
  growth: 118%

## COc1ccc(SC2c3ccc(C)cc3Oc3nc(N)c(C#N)c(N)c32)cc1 (stereo not given)
[1]
  growth: -79.9% (active)
[2]
  growth: -65.1% (active)
[3]
  growth: -45.5% (active)
[4]
  growth: -69.3% (active)
[5]
  growth: -93.3% (active)
[6]
  growth: -67.9% (active)
[7]
  growth: -46.2% (active)
[8]
  growth: -94.3% (active)
[9]
  growth: -82.3% (active)

## O=c1ccccc(-c2ccc(Br)cc2)c1O
[1]
  growth: 26.3%
[2]
  growth: 21.9%
[3]
  growth: 31.4%
[4]
  growth: 13%
[5]
  growth: 9.54% (active)
[6]
  growth: 29.5%
[7]
  growth: -49.3% (active)
[8]
  growth: 4.54% (active)
[9]
  growth: 23.2%

## CSc1ccc(-c2n[nH]nc2-c2cc3ccccc3s2)cc1
[1]
  growth: 28.7%
[2]
  growth: 37.8%
[3]
  growth: 44.5%
[4]
  growth: 55.7%
[5]
  growth: 32.6%
[6]
  growth: 56.7%
[7]
  growth: 47.5%
[8]
  growth: 34.9%
[9]
  growth: 59.5%

## COc1cc(C(=O)Oc2ccccc2OC(=O)c2cc(OC)c(OC)c(OC)c2)cc(OC)c1OC
[1]
  growth: 99.4%
[2]
  growth: 110%
[3]
  growth: 95.3%
[4]
  growth: 97%
[5]
  growth: 104%
[6]
  growth: 88.8%
[7]
  growth: 103%
[8]
  growth: 94.9%
[9]
  growth: 120%

## NNCCc1ccc(NC(=O)CCCc2ccc(/C=C/C(=O)NO)cc2)cc1
[1]
  growth: 80.1%
[2]
  growth: 66.4%
[3]
  growth: 53%
[4]
  growth: 58.5%
[5]
  growth: 22.1%
[6]
  growth: 53.9%
[7]
  growth: 43%
[8]
  growth: 44%
[9]
  growth: 73.2%

## Cc1cc(N2CCOCC2)nc(N[C@@H]2CCC[C@H](Nc3ccnc4cc(Cl)ccc34)C2)n1
[1]
  growth: -43.5% (active)
[2]
  growth: -52.9% (active)
[3]
  growth: -37.3% (active)
[4]
  growth: 34.8%
[5]
  growth: -57.3% (active)
[6]
  growth: 9.75% (active)
[7]
  growth: -79.7% (active)
[8]
  growth: -77.3% (active)
[9]
  growth: -74.3% (active)

## COc1ccc(/C=C/c2nc3ccccc3nc2/C=C/c2ccc(OC)cc2)cc1
[1]
  growth: 94.5%
[2]
  growth: 95.1%
[3]
  growth: 87.8%
[4]
  growth: 108%
[5]
  growth: 95.4%
[6]
  growth: 80.3%
[7]
  growth: 90%
[8]
  growth: 102%
[9]
  growth: 102%

## N#CN1CC[C@H](C(=O)Nc2cc3cc(C(N)=O)ccc3cn2)C1
[1]
  growth: 3.81% (active)
[2]
  growth: -31.2% (active)
[3]
  growth: -28.4% (active)
[4]
  growth: 7.87% (active)
[5]
  growth: -2.5% (active)
[6]
  growth: 2.76% (active)
[7]
  growth: -34.5% (active)
[8]
  growth: 4.7% (active)
[9]
  growth: -9.92% (active)

## CCN(CC)c1ccc2c(c1)Oc1nc(N)c(C#N)c(N)c1C2Sc1ccc(SC)cc1 (stereo not given)
[1]
  growth: -14.3% (active)
[2]
  growth: -76.6% (active)
[3]
  growth: -54.9% (active)
[4]
  growth: -64.1% (active)
[5]
  growth: -92% (active)
[6]
  growth: -28.5% (active)
[7]
  growth: -14.4% (active)
[8]
  growth: -96.9% (active)
[9]
  growth: -9.16% (active)
